Measured values taken from PubChem BioAssay (NCATS).
Records with an inconclusive call do not appear. Active and inactive are the calls of the source. The call rests on the fitted dose curve; in most records, active means well fitted inhibition curve with a large enough effect; inconclusive means small, poorly fitted or top-dose-only effect; inactive means flat fitted curve, though single readings scatter.

Columns and labels:
Assay in all cases: Cytotoxic Profiling of Annotated Libraries Using Quantitative High-Throughput Screening (AID 1296008); further: nearly all actives have a fitted effect of over 60% in size
Settings in all cases: Five cell lines viability, CellTiter-Glo ATP luminescence, 48-72 h; max response: hits give low values
CRL-7250 = system: CRL-7250
How it was run: (§1)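 Cytotoxicity was measured as CellTiter-Glo ATP luminescence, read after 10 min at room temperature. Compound treatment of the cells lasted 48 or 72 hr at 37 degrees Celsius in a qHTS format.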

HEK293 = system: HEK293
How it was run: as §1

HaCat = system: HaCat
How it was run: as §1
On the % scale 0 is the no-effect control and ±100 the full control effect; potency means the concentration at half of the fitted maximal effect.

Question: What does the source list for CN1Cc2cc(C(=O)N3CCC(C4CCNCC4)CC3)ccc2N[C@@H](CC(=O)O)C1=O?
Answer: max response (CRL-7250): -4.04% (inactive); max response (HEK293): -1.55% (inactive); outcome (HaCat): inactive

Question: How did the max response (CRL-7250) turn out when CC(C)C(=O)Nc1cccc(C2CN3CCSC3=N2)c1 (stereo not given) was run?
Answer: Its max response is -9.12% (inactive).

Question: And the max response (HEK293)?
Answer: The max response was -1.66% (inactive).

Question: And the max response (HaCat)?
Answer: Its max response is -7.7% (inactive).

Question: With CN1Cc2cc(C(=O)N3CCC(C4CCNCC4)CC3)ccc2NC(CC(=O)O)C1=O (stereo not given) as the molecule, how does the max response (CRL-7250) read?
Answer: Its max response is 0.285% (inactive).

Question: And the max response (HEK293)?
Answer: Its max response is -6.55% (inactive).

Question: And the max response (HaCat)?
Answer: Its max response is -7.2% (inactive).

Question: Cc1sccc1Br was tested. Which max response (CRL-7250) did it give?
Answer: Its max response is -9.55% (inactive).

Question: And the max response (HEK293)?
Answer: The max response was -4.49% (inactive).

Question: And the max response (HaCat)?
Answer: The max response was 1.43% (inactive).

Question: O=C(O)CCCC[P+](c1ccccc1)(c1ccccc1)c1ccccc1 was tested. Which max response (CRL-7250) did it give?
Answer: Its max response is 1.78% (inactive).

Question: And the outcome (HEK293)?
Answer: Its outcome is “inactive”.

Question: What about the outcome (HaCat) of the same molecule?
Answer: The outcome was “inactive”.

Question: How did the outcome (CRL-7250) turn out when CO[C@@H]1[C@@H](O[C@@H]2O[C@H](C)[C@@H](O[C@H]3C[C@@](C)(O)[C@@H](O)[C@H](C)O3)[C@H](N(C)C)[C@H]2O)[C@@H](CC=O)C[C@@H](C)[C@@H](O[C@@H]2CC[C@H](N(C)C)[C@@H](C)O2)/C=C/C=C/C[C@@H](C)OC(=O)C[C@H]1OC(C)=O was run?
Answer: The outcome was “inactive”.

Question: What about the Potency (HEK293) of the same molecule?
Answer: Its Potency is 8.41 µM (active).

Question: What about the outcome (HaCat) of the same molecule?
Answer: Its outcome is “inactive”.

Question: With Cc1c(F)cc2c(=O)c(C(=O)O)cn3c2c1CCC3C (stereo not given) as the molecule, how does the max response (CRL-7250) read?
Answer: The max response was -2.94% (inactive).

Question: What about the outcome (HEK293) of the same molecule?
Answer: The outcome was “inactive”.

Question: What about the max response (HaCat) of the same molecule?
Answer: The max response was -5.41% (inactive).

Question: Which results are given for CCOC(=O)C(=O)c1csc(NC=O)n1?
Answer: max response (CRL-7250): -5.63% (inactive); max response (HEK293): 3.1% (inactive); max response (HaCat): 4.32% (inactive)

Question: How did the max response (CRL-7250) turn out when CCOC(=O)C(=O)CCc1ccccc1 was run?
Answer: Its max response is -13.2% (inactive).

Question: What about the max response (HEK293) of the same molecule?
Answer: Its max response is 4.19% (inactive).

Question: What about the outcome (HaCat) of the same molecule?
Answer: Its outcome is “inactive”.

Question: How did the max response (CRL-7250) turn out when CCS(=O)(=O)c1ccc(OC)c(C(=O)OC)c1 was run?
Answer: The max response was 0.361% (inactive).

Question: And the outcome (HEK293)?
Answer: Its outcome is “inactive”.

Question: What about the max response (HaCat) of the same molecule?
Answer: The max response was 4.82% (inactive).
